# Columns and labels:
# [1] = target: Protein kinase C eta type (Homo sapiens) (UniProt P24723); conditions: at 1 µM
# [2] = target: Protein kinase C eta type (Homo sapiens) (UniProt P24723); conditions: at 10 µM
# [3] = target: Protein kinase C theta type (Homo sapiens) (UniProt Q04759); conditions: at 1 µM
# [4] = target: Protein kinase C theta type (Homo sapiens) (UniProt Q04759); conditions: at 10 µM
# [5] = target: T1, Protein kinase C iota type (Homo sapiens) (UniProt P41743); conditions: at 1 µM
# T1 sequence (whole entry): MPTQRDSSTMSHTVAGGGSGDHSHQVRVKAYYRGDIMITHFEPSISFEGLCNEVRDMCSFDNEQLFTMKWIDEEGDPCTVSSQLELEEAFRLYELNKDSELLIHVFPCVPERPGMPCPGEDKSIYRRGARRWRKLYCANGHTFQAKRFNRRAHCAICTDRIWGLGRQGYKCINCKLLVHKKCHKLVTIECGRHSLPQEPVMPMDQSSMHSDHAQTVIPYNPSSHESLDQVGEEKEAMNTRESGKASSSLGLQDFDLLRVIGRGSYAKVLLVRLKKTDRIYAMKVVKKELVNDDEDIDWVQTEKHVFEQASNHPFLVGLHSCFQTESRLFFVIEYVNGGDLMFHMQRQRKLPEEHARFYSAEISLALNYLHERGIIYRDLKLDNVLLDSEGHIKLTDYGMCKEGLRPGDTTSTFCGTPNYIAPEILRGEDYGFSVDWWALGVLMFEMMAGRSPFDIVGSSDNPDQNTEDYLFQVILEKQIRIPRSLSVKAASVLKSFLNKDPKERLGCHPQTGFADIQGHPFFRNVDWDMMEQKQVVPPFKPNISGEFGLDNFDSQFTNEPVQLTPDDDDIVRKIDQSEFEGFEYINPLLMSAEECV
# [6] = target: T1, Protein kinase C iota type (Homo sapiens); conditions: at 10 µM
# [7] = target: T2, Serine/threonine-protein kinase D1 (Homo sapiens) (UniProt Q15139); conditions: at 1 µM
# T2 sequence (whole entry): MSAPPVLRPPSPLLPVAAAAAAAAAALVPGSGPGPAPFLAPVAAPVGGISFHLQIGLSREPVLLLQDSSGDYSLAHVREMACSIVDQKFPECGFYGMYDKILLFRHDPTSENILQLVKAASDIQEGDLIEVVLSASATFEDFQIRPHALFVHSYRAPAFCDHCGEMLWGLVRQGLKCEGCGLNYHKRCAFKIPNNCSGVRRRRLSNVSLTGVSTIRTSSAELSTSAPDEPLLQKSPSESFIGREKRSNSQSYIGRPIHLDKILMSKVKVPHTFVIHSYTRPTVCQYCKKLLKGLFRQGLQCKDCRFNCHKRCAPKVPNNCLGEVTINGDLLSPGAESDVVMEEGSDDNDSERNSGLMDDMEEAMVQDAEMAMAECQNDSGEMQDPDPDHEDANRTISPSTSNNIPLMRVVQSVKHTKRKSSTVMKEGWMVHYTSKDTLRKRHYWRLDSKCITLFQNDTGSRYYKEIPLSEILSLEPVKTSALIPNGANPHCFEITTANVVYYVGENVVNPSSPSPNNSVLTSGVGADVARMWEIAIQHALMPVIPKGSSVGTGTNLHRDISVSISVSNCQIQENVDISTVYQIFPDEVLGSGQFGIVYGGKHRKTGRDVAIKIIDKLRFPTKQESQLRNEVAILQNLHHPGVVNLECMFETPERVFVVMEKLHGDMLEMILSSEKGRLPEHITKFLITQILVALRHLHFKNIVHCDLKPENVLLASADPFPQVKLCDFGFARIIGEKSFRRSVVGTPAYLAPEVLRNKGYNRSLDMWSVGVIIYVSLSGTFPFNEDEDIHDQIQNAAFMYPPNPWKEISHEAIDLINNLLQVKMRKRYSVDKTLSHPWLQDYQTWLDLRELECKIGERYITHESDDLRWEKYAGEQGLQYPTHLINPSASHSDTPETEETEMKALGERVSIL
# [8] = target: T2, Serine/threonine-protein kinase D1 (Homo sapiens); conditions: at 10 µM
# [9] = target: T3, Serine/threonine-protein kinase D2 (Homo sapiens) (UniProt Q9BZL6); conditions: at 1 µM
# T3 sequence (whole entry): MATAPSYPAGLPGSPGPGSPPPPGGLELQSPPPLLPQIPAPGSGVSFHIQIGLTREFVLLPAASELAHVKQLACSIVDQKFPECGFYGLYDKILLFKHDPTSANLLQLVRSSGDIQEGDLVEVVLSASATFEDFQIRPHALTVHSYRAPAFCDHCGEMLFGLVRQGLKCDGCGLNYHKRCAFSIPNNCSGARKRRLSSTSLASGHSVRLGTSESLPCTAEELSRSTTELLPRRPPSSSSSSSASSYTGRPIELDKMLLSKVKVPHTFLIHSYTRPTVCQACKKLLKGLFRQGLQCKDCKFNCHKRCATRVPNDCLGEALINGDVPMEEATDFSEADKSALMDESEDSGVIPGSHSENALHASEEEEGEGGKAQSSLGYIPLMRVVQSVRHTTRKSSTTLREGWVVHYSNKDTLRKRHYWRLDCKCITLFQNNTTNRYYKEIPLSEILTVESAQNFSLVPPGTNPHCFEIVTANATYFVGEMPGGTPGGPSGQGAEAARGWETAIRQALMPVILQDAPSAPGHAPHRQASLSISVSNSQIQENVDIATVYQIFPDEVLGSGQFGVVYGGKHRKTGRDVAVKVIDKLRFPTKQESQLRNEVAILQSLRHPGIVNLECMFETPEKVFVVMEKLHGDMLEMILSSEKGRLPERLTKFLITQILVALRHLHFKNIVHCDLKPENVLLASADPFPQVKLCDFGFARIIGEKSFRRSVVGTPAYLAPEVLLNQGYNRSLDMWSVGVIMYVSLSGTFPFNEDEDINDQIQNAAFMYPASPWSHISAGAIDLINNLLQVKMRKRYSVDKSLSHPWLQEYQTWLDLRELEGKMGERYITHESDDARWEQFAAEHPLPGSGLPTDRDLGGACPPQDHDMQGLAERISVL
# [10] = target: T3, Serine/threonine-protein kinase D2 (Homo sapiens); conditions: at 10 µM
# [11] = target: T4, cGMP-dependent protein kinase 1 (Homo sapiens) (UniProt Q13976); conditions: at 1 µM
# T4 sequence (whole entry): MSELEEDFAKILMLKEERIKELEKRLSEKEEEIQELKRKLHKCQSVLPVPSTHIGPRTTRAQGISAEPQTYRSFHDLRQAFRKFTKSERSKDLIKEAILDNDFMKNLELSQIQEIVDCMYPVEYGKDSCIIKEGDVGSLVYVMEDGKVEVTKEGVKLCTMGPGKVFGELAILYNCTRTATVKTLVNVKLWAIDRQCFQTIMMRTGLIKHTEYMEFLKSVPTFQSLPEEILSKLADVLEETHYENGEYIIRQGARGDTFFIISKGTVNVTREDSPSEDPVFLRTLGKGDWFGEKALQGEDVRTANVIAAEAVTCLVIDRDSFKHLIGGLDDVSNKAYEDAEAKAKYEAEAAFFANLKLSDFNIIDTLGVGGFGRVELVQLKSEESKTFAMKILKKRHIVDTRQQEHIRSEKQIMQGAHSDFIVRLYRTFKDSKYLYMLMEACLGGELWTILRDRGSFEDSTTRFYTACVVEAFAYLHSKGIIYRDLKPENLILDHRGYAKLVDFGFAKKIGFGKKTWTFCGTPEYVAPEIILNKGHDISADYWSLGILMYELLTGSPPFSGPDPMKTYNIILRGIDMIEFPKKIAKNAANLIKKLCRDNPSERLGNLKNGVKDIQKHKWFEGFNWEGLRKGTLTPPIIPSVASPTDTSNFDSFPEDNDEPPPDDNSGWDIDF
# [12] = target: T4, cGMP-dependent protein kinase 1 (Homo sapiens); conditions: at 10 µM
# [13] = target: T4, cGMP-dependent protein kinase 1 (Homo sapiens); conditions: at 1 µM; remark: listed apart in the source
# [14] = target: T4, cGMP-dependent protein kinase 1 (Homo sapiens); conditions: at 10 µM; remark: listed apart in the source
# [15] = target: T5, MAP kinase-activated protein kinase 5 (Homo sapiens) (UniProt Q8IW41); conditions: at 1 µM
# T5 sequence (whole entry): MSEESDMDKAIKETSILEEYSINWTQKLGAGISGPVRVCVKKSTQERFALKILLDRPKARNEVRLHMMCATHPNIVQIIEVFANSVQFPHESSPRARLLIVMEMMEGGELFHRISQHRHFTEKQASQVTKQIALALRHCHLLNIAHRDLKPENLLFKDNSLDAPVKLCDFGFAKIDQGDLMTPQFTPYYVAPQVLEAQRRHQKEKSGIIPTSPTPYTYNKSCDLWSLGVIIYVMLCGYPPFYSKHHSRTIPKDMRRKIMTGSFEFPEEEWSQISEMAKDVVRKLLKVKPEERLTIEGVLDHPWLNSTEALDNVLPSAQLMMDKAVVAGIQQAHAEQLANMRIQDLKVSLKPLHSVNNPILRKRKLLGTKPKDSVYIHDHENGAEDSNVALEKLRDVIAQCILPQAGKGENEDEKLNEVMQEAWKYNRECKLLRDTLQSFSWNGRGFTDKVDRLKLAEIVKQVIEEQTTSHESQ
# [16] = target: T5, MAP kinase-activated protein kinase 5 (Homo sapiens); conditions: at 10 µM
# [17] = target: Serine/threonine-protein kinase N2 (Homo sapiens) (UniProt Q16513); conditions: at 1 µM
# [18] = target: Serine/threonine-protein kinase N2 (Homo sapiens) (UniProt Q16513); conditions: at 10 µM
# [19] = target: Tyrosine-protein kinase FRK (Homo sapiens) (UniProt P42685); conditions: at 1 µM
# [20] = target: Tyrosine-protein kinase FRK (Homo sapiens) (UniProt P42685); conditions: at 10 µM
# Tyrosine-protein kinase FRK (Homo sapiens), sequence (P42685 whole entry): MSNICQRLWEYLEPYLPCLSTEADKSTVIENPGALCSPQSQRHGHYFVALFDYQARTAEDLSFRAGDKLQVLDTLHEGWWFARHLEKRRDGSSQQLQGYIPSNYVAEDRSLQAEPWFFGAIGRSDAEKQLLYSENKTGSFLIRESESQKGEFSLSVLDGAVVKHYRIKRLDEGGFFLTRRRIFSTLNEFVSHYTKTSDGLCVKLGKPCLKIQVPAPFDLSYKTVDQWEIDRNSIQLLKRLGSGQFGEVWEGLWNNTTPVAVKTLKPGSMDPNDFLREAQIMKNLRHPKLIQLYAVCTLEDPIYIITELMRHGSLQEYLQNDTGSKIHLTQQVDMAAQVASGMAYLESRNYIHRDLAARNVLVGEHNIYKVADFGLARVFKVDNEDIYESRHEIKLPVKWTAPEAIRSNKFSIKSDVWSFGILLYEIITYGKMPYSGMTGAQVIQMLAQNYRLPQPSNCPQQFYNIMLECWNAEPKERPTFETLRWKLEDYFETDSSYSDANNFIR
# Serine/threonine-protein kinase N2 (Homo sapiens), sequence (Q16513 whole entry, looked up): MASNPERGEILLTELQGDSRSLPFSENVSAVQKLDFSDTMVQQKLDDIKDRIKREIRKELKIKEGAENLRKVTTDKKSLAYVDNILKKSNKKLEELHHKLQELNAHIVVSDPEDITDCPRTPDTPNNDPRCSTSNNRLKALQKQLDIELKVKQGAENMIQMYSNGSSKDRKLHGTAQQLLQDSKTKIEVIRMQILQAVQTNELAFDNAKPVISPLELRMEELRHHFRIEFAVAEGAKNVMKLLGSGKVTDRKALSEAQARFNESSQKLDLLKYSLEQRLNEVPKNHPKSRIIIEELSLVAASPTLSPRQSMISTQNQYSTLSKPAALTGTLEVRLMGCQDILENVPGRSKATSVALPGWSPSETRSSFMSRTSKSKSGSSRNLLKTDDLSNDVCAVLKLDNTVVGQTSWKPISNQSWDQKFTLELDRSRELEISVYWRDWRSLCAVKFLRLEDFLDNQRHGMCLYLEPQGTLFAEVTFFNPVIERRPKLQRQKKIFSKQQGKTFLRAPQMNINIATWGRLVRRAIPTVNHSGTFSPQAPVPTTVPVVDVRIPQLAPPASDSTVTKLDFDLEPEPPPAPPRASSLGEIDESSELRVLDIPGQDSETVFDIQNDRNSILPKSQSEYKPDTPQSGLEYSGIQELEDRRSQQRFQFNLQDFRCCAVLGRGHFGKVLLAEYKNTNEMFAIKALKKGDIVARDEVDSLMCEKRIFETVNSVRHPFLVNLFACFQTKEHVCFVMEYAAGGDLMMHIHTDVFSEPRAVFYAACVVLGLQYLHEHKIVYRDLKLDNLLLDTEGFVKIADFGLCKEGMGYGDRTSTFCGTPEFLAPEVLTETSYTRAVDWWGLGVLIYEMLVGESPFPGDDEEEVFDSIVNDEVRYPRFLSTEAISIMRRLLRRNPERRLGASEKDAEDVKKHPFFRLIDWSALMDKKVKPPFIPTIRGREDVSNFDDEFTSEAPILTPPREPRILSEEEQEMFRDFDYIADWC
# Protein kinase C theta type (Homo sapiens), sequence (Q04759 whole entry, looked up): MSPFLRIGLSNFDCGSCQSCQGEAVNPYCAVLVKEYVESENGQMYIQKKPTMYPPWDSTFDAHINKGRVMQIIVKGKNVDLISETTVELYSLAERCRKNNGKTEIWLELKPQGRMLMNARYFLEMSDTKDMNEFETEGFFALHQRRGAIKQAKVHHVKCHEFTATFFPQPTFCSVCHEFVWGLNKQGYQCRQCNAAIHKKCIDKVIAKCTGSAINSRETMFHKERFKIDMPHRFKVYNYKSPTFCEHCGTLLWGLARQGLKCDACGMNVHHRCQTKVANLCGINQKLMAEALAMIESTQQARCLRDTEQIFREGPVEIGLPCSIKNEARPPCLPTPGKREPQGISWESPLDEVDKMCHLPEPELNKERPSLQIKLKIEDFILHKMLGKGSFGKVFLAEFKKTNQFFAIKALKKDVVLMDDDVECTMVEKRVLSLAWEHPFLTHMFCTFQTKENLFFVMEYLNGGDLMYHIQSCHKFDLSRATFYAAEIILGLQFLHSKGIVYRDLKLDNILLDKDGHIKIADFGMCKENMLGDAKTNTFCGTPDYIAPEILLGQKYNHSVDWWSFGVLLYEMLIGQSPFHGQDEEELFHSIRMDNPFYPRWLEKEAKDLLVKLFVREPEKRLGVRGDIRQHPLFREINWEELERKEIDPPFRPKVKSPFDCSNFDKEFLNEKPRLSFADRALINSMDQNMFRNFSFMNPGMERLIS
# Protein kinase C eta type (Homo sapiens), sequence (P24723 whole entry): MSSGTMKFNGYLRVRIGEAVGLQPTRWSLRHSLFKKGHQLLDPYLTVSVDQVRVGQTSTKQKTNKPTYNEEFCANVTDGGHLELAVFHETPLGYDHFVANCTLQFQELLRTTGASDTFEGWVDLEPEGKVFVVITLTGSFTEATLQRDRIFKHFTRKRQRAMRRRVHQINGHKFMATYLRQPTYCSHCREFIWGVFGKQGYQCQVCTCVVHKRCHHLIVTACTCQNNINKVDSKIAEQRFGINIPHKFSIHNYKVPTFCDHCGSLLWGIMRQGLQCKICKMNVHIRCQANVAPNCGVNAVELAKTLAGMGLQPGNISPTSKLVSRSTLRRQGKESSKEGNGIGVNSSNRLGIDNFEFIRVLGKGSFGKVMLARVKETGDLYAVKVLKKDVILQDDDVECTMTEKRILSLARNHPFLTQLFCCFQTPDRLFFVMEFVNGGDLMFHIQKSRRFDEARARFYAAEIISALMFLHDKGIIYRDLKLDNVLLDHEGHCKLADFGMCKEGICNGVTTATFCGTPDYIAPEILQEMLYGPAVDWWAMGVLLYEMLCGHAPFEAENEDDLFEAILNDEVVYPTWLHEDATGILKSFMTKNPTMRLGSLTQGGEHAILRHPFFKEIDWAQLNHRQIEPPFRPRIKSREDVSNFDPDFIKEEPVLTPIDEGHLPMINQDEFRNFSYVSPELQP
structure (smiles),measurement,setting,value
COc1cc2ncnc(Nc3ccc(Oc4ccccc4)cc3)c2cc1OC,residual activity,[1],98%
same,residual activity,[2],83%
same,residual activity,[3],108%
same,residual activity,[4],112%
same,residual activity,[5],90% (inactive)
same,residual activity,[6],76%
same,residual activity,[7],95%
same,residual activity,[8],103%
same,residual activity,[9],106%
same,residual activity,[10],106%
same,residual activity,[11],119%
same,residual activity,[12],143%
same,residual activity,[13],76%
same,residual activity,[14],110%
same,residual activity,[15],120%
same,residual activity,[16],118%
same,residual activity,[17],91%
same,residual activity,[18],120%
same,residual activity,[19],39%
same,residual activity,[20],7%
N#C/C(=C(\N)Sc1ccc(N)cc1)c1ccccc1C(F)(F)F,residual activity,[1],76%
same,residual activity,[2],83%
same,residual activity,[3],84%
same,residual activity,[4],77%
same,residual activity,[5],106% (inactive)
same,residual activity,[6],108%
same,residual activity,[7],82%
same,residual activity,[8],68%
same,residual activity,[9],109%
same,residual activity,[10],100%
same,residual activity,[11],97%
same,residual activity,[12],95%
same,residual activity,[13],100%
same,residual activity,[14],33%
same,residual activity,[15],91%
same,residual activity,[16],90%
same,residual activity,[17],68%
same,residual activity,[18],48%
same,residual activity,[19],94%
same,residual activity,[20],95%
CC(C)n1cnc2/c(=N/c3cccc(Cl)c3)nc(NCCO)[nH]c21,residual activity,[1],87%
same,residual activity,[2],75%
same,residual activity,[3],69%
same,residual activity,[4],35%
same,residual activity,[5],110% (inactive)
same,residual activity,[6],103%
same,residual activity,[7],77%
same,residual activity,[8],57%
same,residual activity,[9],96%
same,residual activity,[10],93%
same,residual activity,[11],92%
same,residual activity,[12],106%
same,residual activity,[13],94%
same,residual activity,[14],72%
same,residual activity,[15],105%
same,residual activity,[16],88%
same,residual activity,[17],86%
same,residual activity,[18],62%
same,residual activity,[19],75%
same,residual activity,[20],29%
Cn1cnc2cc3c(Nc4cccc(Br)c4)ncnc3cc21,residual activity,[1],93%
same,residual activity,[2],91%
same,residual activity,[3],99%
same,residual activity,[4],100%
same,residual activity,[5],103% (inactive)
same,residual activity,[6],76%
same,residual activity,[7],94%
same,residual activity,[8],82%
same,residual activity,[9],97%
same,residual activity,[10],116%
same,residual activity,[11],115%
same,residual activity,[12],87%
same,residual activity,[13],93%
same,residual activity,[14],88%
same,residual activity,[15],78%
same,residual activity,[16],78%
same,residual activity,[17],101%
same,residual activity,[18],97%
same,residual activity,[19],72%
same,residual activity,[20],28%
COc1ccc(S(=O)(=O)N(CCO)c2ccccc2CN(C)C/C=C/c2ccc(Cl)cc2)cc1,residual activity,[1],78%
same,residual activity,[2],89%
same,residual activity,[3],89%
same,residual activity,[4],93%
same,residual activity,[5],117% (inactive)
same,residual activity,[6],110%
same,residual activity,[7],83%
same,residual activity,[8],77%
same,residual activity,[9],102%
same,residual activity,[10],99%
same,residual activity,[11],101%
same,residual activity,[12],99%
same,residual activity,[13],103%
same,residual activity,[14],86%
same,residual activity,[15],98%
same,residual activity,[16],53%
same,residual activity,[17],95%
same,residual activity,[18],69%
same,residual activity,[19],100%
same,residual activity,[20],125%
Cn1cc(/C=C2\C(=O)Nc3ccc(S(N)(=O)=O)cc32)c2ccccc21,residual activity,[1],96%
same,residual activity,[2],98%
same,residual activity,[3],84%
same,residual activity,[4],49%
same,residual activity,[5],110% (inactive)
same,residual activity,[6],87%
same,residual activity,[7],84%
same,residual activity,[8],59%
same,residual activity,[9],103%
same,residual activity,[10],103%
same,residual activity,[11],103%
same,residual activity,[12],101%
same,residual activity,[13],77%
same,residual activity,[14],54%
same,residual activity,[15],62%
same,residual activity,[16],54%
same,residual activity,[17],58%
same,residual activity,[18],23%
same,residual activity,[19],74%
same,residual activity,[20],35%

# Source: ChEMBL document CHEMBL2218924, “A broad activity screen in support of a chemogenomic map for kinase signalling research and drug discovery” (Biochem J, 2013)
